Assay results: PubChem BioAssay (NCATS)
Inconclusive results are not listed. Calls of active or inactive are those of the source. Unless noted, calls come from the whole dose curve; as a rule, active = well fitted inhibition curve with a large enough effect; inconclusive = small, poorly fitted or top-dose-only effect; inactive = flat fitted curve, though single readings scatter.

Experiments:
[1] = target: Cytochrome P450 1A2 (Homo sapiens) (UniProt P05177); experiment: p450-cyp1a2 (AID 410; calls by dose curve; note: potency is the fitted concentration of half-maximal effect;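 for activity change, negative = inhibition: -100% = full effect of reference inhibitor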)
Sequence of Cytochrome P450 1A2 (Homo sapiens) (P05177 whole entry, looked up): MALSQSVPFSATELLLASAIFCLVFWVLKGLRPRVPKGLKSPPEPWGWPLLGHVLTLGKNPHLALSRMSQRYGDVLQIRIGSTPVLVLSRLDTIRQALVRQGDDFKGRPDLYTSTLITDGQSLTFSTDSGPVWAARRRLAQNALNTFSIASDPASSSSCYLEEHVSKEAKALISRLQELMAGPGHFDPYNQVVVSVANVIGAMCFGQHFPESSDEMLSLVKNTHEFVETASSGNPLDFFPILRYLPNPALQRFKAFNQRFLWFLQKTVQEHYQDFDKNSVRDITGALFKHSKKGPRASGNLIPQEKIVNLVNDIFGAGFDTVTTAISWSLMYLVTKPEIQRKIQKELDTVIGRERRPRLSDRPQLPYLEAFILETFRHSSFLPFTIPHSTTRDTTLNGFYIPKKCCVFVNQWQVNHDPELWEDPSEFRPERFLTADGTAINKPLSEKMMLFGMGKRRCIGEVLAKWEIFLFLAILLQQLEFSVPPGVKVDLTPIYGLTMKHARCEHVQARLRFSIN
Outline: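 20nM CYP1A2 with 100uM Luciferin-ME (at Km) in 100mM KPO4; compound preincubated 10 min, NADPH regeneration added, 60 min at room temperature. Luciferin quantified by luminescence after detection reagent; normalized to 57 uM furafylline.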

[2] = NFAT Signaling Pathway (AID 444; active = well fitted curve in either direction with a large enough effect, not every such curve was filed as active;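 note: carbachol stimulus at about its EC50 of 1 µM final; % is set by controls: 0 for no effect and ±100 for the full control effect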); conditions: Jurkat NFAT-bla M1, carbachol, beta-lactamase ratio, 5 h; at 17.2 µM (top of the series) unless noted
Outline: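 Read-out: CCF4 FRET ratio (460 nm/530 nm) after 1 h RT dye loading, used for %activity and AC50 from titration series. Cells: Jurkat NFAT-β-lactamase/M1 line, treated with compound plus 1 uM carbachol for 5 h, 37 °C.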

[3] = Stat Signaling Pathway (AID 446; active = well fitted curve in either direction with a large enough effect, not every such curve was filed as active;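 note: ME-180 cervical cancer cells given 40 pM IL-6 alongside compound; SIE-controlled beta-lactamase reporter measured as 460/530 nm FRET emission ratio; % is set by controls: 0 for no effect and ±100 for the full control effect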)
Outline: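 Reporter line: ME-180 cervical carcinoma, SIE-beta-lactamase. Treatment: compound with 40 pM IL-6, 5 hrs, 37 C, in low-serum OPTI-MEM with 10 mM HEPES pH 7.3. Detection: 460/530 nm fluorescence.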

[4] = target: Glucocorticoid receptor (Homo sapiens) (UniProt P04150); experiment: GR-GFP Redistribution (AID 450;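 active = compounds whose dose series gives a full or clear partial fitted curve of increased nuclear translocation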; note: potency is the fitted concentration of half-maximal effect); conditions: U2OS GR-GFP nuclear translocation, laser cytometry, 2 h
Sequence of Glucocorticoid receptor (Homo sapiens) (P04150 whole entry, looked up, the tested form may be a part): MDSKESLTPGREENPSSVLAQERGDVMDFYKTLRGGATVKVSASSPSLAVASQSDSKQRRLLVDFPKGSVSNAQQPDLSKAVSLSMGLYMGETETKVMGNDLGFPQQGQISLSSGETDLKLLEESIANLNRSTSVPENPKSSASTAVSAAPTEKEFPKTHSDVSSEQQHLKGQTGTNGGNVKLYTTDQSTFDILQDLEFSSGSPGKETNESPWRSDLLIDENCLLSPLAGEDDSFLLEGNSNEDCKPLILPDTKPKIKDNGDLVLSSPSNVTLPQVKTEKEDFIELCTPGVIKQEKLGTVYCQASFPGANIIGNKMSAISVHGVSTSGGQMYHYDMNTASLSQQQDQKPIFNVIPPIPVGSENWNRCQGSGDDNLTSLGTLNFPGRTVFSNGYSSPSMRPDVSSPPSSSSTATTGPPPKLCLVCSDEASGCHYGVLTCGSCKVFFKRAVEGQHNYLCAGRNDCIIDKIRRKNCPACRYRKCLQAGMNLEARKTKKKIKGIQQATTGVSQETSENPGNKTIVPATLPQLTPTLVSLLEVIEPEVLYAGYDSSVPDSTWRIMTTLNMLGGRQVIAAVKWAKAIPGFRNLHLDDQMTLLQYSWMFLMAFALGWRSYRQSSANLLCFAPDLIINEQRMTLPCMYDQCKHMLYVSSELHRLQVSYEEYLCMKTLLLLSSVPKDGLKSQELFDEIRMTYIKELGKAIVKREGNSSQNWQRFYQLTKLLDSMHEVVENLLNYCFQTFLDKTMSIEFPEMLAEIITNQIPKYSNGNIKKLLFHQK

[5] = target: Mitogen-activated protein kinase 10 (Mus musculus) (UniProt Q61831); experiment: JNK3 AlphaScreen Assay (AID 530; active = well fitted curve in either direction with a large enough effect, not every such curve was filed as active;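 note: kinase came from lysate of stimulated human HepG2 cells; signal reports phosphorylation of biotinylated GST-cJun 1-79 at Ser73 with 10 µM ATP; % is set by controls: 0 for no effect and ±100 for the full control effect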)
Outline: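 Compound titrations were preincubated 15 minutes at room temperature with substrate, antibody and pre-activated JNK3-containing HepG2 lysate. Reactions were started with 10 uM ATP and stopped with EDTA-containing bead buffer for AlphaScreen detection.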

[6] = target: 3',5'-cyclic-AMP phosphodiesterase 4B (Homo sapiens) (UniProt Q07343); experiment: qHTS Assay for Inhibitors of PDE-IV (AID 607; active = well fitted activation curve with a large enough effect in the main read-out, with a control signal flat, not every such curve was filed as active; note: % of control where 0% means no effect)
Sequence of 3',5'-cyclic-AMP phosphodiesterase 4B (Homo sapiens) (Q07343 whole entry, looked up): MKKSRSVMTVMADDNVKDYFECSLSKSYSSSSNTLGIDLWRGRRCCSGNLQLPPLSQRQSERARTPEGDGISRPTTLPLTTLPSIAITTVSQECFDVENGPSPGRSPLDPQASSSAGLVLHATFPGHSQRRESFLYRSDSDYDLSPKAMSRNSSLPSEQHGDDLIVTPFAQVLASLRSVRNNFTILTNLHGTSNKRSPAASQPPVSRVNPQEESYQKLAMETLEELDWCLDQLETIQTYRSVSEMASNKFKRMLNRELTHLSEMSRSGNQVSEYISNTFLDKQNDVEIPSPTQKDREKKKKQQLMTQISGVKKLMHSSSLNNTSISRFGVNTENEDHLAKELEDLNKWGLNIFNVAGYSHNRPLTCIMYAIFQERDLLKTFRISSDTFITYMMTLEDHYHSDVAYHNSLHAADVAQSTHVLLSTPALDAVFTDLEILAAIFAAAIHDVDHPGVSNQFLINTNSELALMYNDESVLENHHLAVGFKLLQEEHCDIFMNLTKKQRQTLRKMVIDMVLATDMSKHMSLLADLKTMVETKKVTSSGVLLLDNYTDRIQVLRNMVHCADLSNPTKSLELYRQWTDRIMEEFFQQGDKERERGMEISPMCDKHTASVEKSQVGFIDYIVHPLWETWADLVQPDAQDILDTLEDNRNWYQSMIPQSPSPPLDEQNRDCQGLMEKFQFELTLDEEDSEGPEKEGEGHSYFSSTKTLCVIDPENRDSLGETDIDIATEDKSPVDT
Outline: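 Cell-based read-out of cAMP via a modified cyclic nucleotide-gated channel and membrane potential dye (535/590 nm) in HEK293 cells expressing PDE4 endogenously. Compounds tested up to 22.9 uM final; 100 uM RO 20-1724 reference.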

[7] = qHTS Assay for Lipid Storage Modulators (AID 1519; calls by dose curve; for activity change, negative = inhibition: % is set by controls: 0 for no effect and ±100 for the full control effect); conditions: Drosophila S3 cells, BODIPY lipid droplet/cell ratio, laser cytometry, cells loaded with oleic acid; for activity change, negative = inhibition: at 25.7 µM (top of the series)
Outline: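 Cells seeded at 5,000 per well were treated with compounds over a concentration series and loaded with oleic acid (400 uM, as added). Lipid droplet fluorescence (488 nm excitation, 500-530 nm channel) was read by laser-scanning cytometry and normalized to 20 uM Triacsin C.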

[8] = target: Ubiquitin carboxyl-terminal hydrolase 1 (Homo sapiens) (UniProt O94782); experiment: Inhibitors of USP1/UAF1: Pilot qHTS (AID 504865);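 note: rhodamine fluorescence freed from ubiquitin-rhodamine substrate followed over time; top concentration of the series differs between compounds; % is set by controls: 0 for no effect and ±100 for the full control effect; nearly all actives have a fitted effect of over 35% in size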
Sequence of Ubiquitin carboxyl-terminal hydrolase 1 (Homo sapiens) (O94782 whole entry, looked up): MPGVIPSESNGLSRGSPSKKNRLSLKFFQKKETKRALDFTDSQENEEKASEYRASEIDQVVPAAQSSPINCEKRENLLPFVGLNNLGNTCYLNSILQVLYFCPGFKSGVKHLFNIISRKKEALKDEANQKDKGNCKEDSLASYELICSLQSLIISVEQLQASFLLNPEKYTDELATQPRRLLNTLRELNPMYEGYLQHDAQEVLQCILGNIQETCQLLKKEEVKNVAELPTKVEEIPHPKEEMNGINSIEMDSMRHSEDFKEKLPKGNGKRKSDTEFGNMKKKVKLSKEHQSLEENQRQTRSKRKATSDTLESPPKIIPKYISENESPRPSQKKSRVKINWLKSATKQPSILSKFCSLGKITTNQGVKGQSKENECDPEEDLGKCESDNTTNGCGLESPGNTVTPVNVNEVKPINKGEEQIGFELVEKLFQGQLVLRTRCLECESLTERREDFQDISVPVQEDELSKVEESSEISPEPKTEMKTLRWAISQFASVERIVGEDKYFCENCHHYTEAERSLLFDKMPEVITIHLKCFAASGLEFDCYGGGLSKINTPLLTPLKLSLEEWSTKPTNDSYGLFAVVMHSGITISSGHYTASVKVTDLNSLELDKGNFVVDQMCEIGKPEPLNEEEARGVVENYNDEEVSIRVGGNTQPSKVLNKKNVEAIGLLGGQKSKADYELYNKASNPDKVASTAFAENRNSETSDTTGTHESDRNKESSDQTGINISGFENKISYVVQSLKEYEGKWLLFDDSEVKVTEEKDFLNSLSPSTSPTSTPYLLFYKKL
Outline: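 USP1/UAF1 complex at 1 nM preincubated 15 min at room temperature with compound, then Ub-Rho substrate added at 150 nM final. Fluorescence (480/540 nm) read kinetically in 50 mM HEPES pH 7.8, 0.5 mM EDTA, 1 mM TCEP, 0.1 mg/ml BSA, 0.01% Tween-20.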

[9] = target: Glucocorticoid receptor (Homo sapiens) (UniProt P04150); experiment: GR-EFC Redistribution (AID 451; calls by dose curve; note: potency is the fitted concentration of half-maximal effect); conditions: CHO-K1 GR-EFC translocation, beta-gal luminescence, 2 h
Outline: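 Translocation of GR-ED fusion to nuclear EA restores b-gal, read by luminescence after 1 h room-temperature detection. Engineered CHO-K1 biosensor cells, 1,000/well, exposed 2 h at 37 C to titrations up to 46 uM final.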

[10] = target: Luciferin 4-monooxygenase (Photinus pyralis) (UniProt P08659); experiment: Biochemical firefly luciferase enzyme assay for NPC (AID 624030);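 note: purified P. pyralis luciferase at 10 nM with luciferin and ATP substrate; 0% = DMSO and -100% = full luciferase inhibition by PTC124 control; nearly all actives have a fitted effect of over 70% in size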
Sequence of Luciferin 4-monooxygenase (Photinus pyralis) (P08659 whole entry, looked up): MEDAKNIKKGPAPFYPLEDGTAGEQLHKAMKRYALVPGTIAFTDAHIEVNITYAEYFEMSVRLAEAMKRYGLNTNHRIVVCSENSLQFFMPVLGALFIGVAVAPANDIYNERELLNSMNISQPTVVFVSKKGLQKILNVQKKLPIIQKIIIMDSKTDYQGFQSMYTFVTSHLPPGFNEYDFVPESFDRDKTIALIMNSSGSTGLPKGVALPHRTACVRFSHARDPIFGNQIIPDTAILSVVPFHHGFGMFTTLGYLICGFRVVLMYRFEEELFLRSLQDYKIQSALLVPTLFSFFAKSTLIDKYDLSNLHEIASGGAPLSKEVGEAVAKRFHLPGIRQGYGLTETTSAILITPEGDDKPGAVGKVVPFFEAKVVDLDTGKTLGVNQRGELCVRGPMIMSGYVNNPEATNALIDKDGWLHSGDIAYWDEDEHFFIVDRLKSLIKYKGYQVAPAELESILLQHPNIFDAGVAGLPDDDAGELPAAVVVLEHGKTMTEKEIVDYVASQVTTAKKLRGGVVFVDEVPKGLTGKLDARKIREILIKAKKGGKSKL
Outline: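 Direct inhibition of firefly luciferase enzyme (10 nM final, 50 mM Tris Acetate) assessed by luminescence within 5 minutes. Percent activity scaled between DMSO and PTC124 positive control, with concentration-effect curves classified by fit quality and response.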

[11] = qHTS profiling for inhibitors of Plasmodium falciparum proliferation (AID 504749); note: potency is the fitted concentration of half-maximal effect;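 for activity, negative = inhibition: 0% = DMSO vehicle and full inhibition = artemisinin control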; for all read-outs here: nearly all actives have a fitted effect of over 60% in size; conditions: P. falciparum in erythrocytes, SYBR Green DNA, 72 h; for activity, negative = inhibition: at 12.8 µM (top of the series)
Outline: (§1)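 Infected RBCs, 0.3% parasitemia/2.5% Hct final; cpd 72 h, 37 C, 5% CO2; lysis buffer with saponin/triton/SYBR Green I, o/n RT dark; FI 485/535; norm. to artemisinin (0.29 uM) and DMSO.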

CP256 = experiment: as above; conditions: P. falciparum in erythrocytes, SYBR Green DNA, 72 h; series mostly up to 12.8 µM
Outline: as §1

FAB9 = experiment: as above; conditions: P. falciparum in erythrocytes, SYBR Green DNA, 72 h; series mostly up to 12.8 µM
Outline: as §1

PC49 = experiment: as above; conditions: P. falciparum in erythrocytes, SYBR Green DNA, 72 h; series mostly up to 12.8 µM
Outline: as §1

W2 = experiment: as above; conditions: P. falciparum in erythrocytes, SYBR Green DNA, 72 h; series mostly up to 12.8 µM
Outline: as §1

C2A = experiment: as above; conditions: P. falciparum in erythrocytes, SYBR Green DNA, 72 h; series mostly up to 12.8 µM
Outline: as §1

CP238 = experiment: as above; conditions: P. falciparum in erythrocytes, SYBR Green DNA, 72 h; series mostly up to 12.8 µM
Outline: as §1

JCK = experiment: as above; conditions: P. falciparum in erythrocytes, SYBR Green DNA, 72 h; series mostly up to 12.8 µM
Outline: as §1

SC27B = experiment: as above; conditions: P. falciparum in erythrocytes, SYBR Green DNA, 72 h; series mostly up to 12.8 µM
Outline: as §1

[12] = measured here: cell count channel max response
[13] = measured here: lipid channel max response

CN[C@@H]1[C@H](O[C@H]2[C@@H](O[C@@H]3[C@@H](O)[C@@H](O)[C@@H](N=C(N)N)[C@@H](O)[C@@H]3N=C(N)N)O[C@@H](C)[C@]2(O)CO)O[C@H](CO)[C@@H](O)[C@@H]1O
-12.5%: max response [7, 13]
inactive: Potency [1] | activity change, negative = inhibition [2] 1.68% | outcome [3] | Potency [4] > 20.6 µM | Potency [5] | outcome [6] | activity change, negative = inhibition [7] -1.28% | Potency [8]
-9.77%: max response [7, 12]

Cc1onc(-c2c(F)cccc2Cl)c1C(=O)N[C@H]1C(=O)N2[C@H]1SC(C)(C)[C@H]2C(=O)O
inactive: Potency [1] | activity change, negative = inhibition [2] -12.5% | outcome [3] | Potency [4] > 20.6 µM | Potency [9] > 20.6 µM | Potency [5] | outcome [6] | activity change, negative = inhibition [7] -2.99% | Potency [8]
-8.13%: max response [7, 12]
-7.5%: max response [7, 13]

CN(C)/N=N\c1nc[nH]c1C(N)=O
inactive: Potency [1] | activity change, negative = inhibition [2] 3.5% | outcome [3] | Potency [4] > 20.6 µM | Potency [5] | outcome [6] | activity change, negative = inhibition [7] 0.337% | Potency [8]
10.1%: max response [7, 12]
7.48%: max response [7, 13]

Nc1ncnc2c1ncn2[C@@H]1O[C@H](COP(=O)(O)O)[C@@H](O)[C@@H]1O
inactive: Potency [1] | activity change, negative = inhibition [2] -4.61% | Potency [4] > 20.6 µM | Potency [9] > 20.6 µM | Potency [5] | outcome [6] | activity change, negative = inhibition [7] -0.35% | Potency [8]
-10.2%: max response [7, 12]
-10.8%: max response [7, 13]

CC1(C)O[C@H]2C[C@@H]3[C@H]4CCC5=CC(=O)CC[C@@]5(C)[C@]4(F)[C@@H](O)C[C@@]3(C)[C@@]2(C(=O)CCl)O1
-11.4%: max response [7, 12]
active: Potency ([11]; parasite line B) 1.58 µM | Potency (CP256) 3.55 µM | Potency (W2) 4.55 µM
inactive: Potency [1] | activity change, negative = inhibition [2] 17.6% | outcome [3] | Potency [5] | outcome [6] | activity change, negative = inhibition [7] -3.97% | Potency [10] | Potency (FAB9) | Potency (PC49)
-17.1%: max response [7, 13]

C1CCC(C(C[C@@H]2CCCCN2)C2CCCCC2)CC1
inactive: outcome [3] | Potency [4] > 20.6 µM | Potency [5] | activity change, negative = inhibition [7] -4.85% | Potency [8]
-11.9%: max response [7, 12]
active: Potency [1] 6.31 µM
-15.6%: max response [7, 13]

Cc1c(O)c(=O)n(-c2ccccc2)n1C
19.1%: max response [7, 13]
inactive: Potency [1] | activity change, negative = inhibition [2] -1.71% | outcome [3] | Potency [4] > 20.6 µM | Potency [9] > 20.6 µM | Potency [5] | outcome [6] | activity change, negative = inhibition [7] -0.744%
20.7%: max response [7, 12]

CCN(CC)CCOC(=O)[C@@H](c1ccccc1)C1CCCCC1
active: Potency [1] 1.26 µM
inactive: outcome [3] | Potency [4] > 20.6 µM | Potency [9] > 20.6 µM | Potency [5] | activity change, negative = inhibition [7] -5.77% | Potency [8]
-16.6%: max response [7, 13]
-11.7%: max response [7, 12]

CCN(CC)[C@@H](C)CN1c2ccccc2Sc2ccccc21
-2.65%: max response [7, 13]
inactive: outcome [3] | Potency [4] > 20.6 µM | Potency [9] > 20.6 µM | outcome [6] | activity change, negative = inhibition [7] 0.633% | Potency [8] | Potency [10] | activity, negative = inhibition ([11]; parasite line B) -12.9% | Potency (C2A) | Potency (CP238) | Potency (CP256) | Potency (FAB9) | Potency (JCK) | Potency (PC49)
-2.62%: max response [7, 12]
active: Potency [1] 0.501 µM

C=C(C)[C@H]1CC[C@]2(C(=O)O)CC[C@]3(C)[C@@H](CC[C@H]4[C@@]5(C)CC[C@@H](O)C(C)(C)[C@@H]5CC[C@@]43C)[C@H]12
inactive: Potency [1] | activity change, negative = inhibition [2] -3.55% | Potency [4] > 20.6 µM | Potency [9] > 20.6 µM | activity change, negative = inhibition [7] -9.82% | Potency [8]
-3%: max response [7, 12]
-17.2%: max response [7, 13]

C=C1CC[C@H](O)C/C1=C/C=C1\CCC[C@]2(C)[C@H]1CC[C@H]2[C@@H](C)/C=C\[C@@H](C)C(C)C
inactive: Potency [1] | activity change, negative = inhibition [2] 1.42% | outcome [3] | Potency [9] > 20.6 µM | Potency [5] | outcome [6] | activity change, negative = inhibition [7] 0.549% | Potency [8]
-2.71%: max response [7, 13]
-2.49%: max response [7, 12]

CO[C@]1(NC(=O)[C@H](C(=O)O)c2ccc(O)cc2)C(=O)N2C(C(=O)O)=C(CSc3nnnn3C)CO[C@H]21
-8.95%: max response [7, 13]
inactive: Potency [1] | activity change, negative = inhibition [2] 6.17% | outcome [3] | Potency [4] > 20.6 µM | Potency [9] > 20.6 µM | Potency [5] | activity change, negative = inhibition [7] -4% | Potency [8] | Potency [10] | activity, negative = inhibition ([11]; parasite line A) 8.42% | activity, negative = inhibition ([11]; parasite line B) 2.41% | Potency (C2A) | Potency (CP238) | Potency (CP256) | Potency (FAB9) | Potency (JCK) | Potency (PC49) | Potency (SC27B) | Potency (W2)
-7.15%: max response [7, 12]

Cc1ccc(S(=O)(=O)NC(=O)NN2C[C@H]3CCC[C@@H]3C2)cc1
inactive: Potency [1] | activity change, negative = inhibition [2] -2% | outcome [3] | Potency [5] | outcome [6] | activity change, negative = inhibition [7] 2.69% | Potency [10] | activity, negative = inhibition ([11]; parasite line A) -0.0473% | activity, negative = inhibition ([11]; parasite line B) 12.1% | Potency (C2A) | Potency (CP238) | Potency (CP256) | Potency (FAB9) | Potency (JCK) | Potency (PC49) | Potency (SC27B) | Potency (W2)
5.52%: max response [7, 12]
8.97%: max response [7, 13]

COC(=O)Nc1nc2ccc(SC(C)C)cc2[nH]1
-2.31%: max response [7, 12]
active: Potency [1] 0.501 µM
-4.22%: max response [7, 13]
inactive: outcome [3] | Potency [4] > 20.6 µM | Potency [5] | outcome [6] | activity change, negative = inhibition [7] -1.67% | Potency [8]
